Bioassay records as filed in PubChem.
GRK2 inh = blocks RNA aptamer binding to human GRK2; P25098; bead flow cytometry, FAM-aptamer displacement from GRK2; inhibition of aptamer binding, % at 10 µM; 0.59% of 330,000 active;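 active = inhibition of aptamer binding above 40%, roughly 3 SD of noise, on plates passing a quality check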;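 also: median bead fluorescence of bound FAM aptamer so fluorescent compounds give negative values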
Efflux pump mplx = antifungal efflux pump inhibition, Nile Red retention | S. cerevisiae Candida pump triplex | inhibition, % at 10 µM | 0.44% of 330,000 active | AID 485275;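 active = plate passing quality check with inhibition over a set limit, or well fluorescence over plate mean plus 4 SD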;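 also: Nile Red retained in pooled yeast measured as flow cytometry median fluorescence; 0% = buffer negative control and 100% = Enniatin B positive control; higher means more Nile Red kept so more efflux inhibition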
Rtt109 HAT inh = inhibitors of Candida albicans Rtt109/Vps75 histone acetyltransferase | Q5AAJ8 | purified Rtt109/Vps75, ThioGlo CoA-SH fluorescence, 4 h | inhibition, % at 34.9 µM | 0.16% of 330,000 active | AID 540336;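 active = inhibition of at least 50% in every replicate; inconclusive = best replicate reaches 50% inhibition but some replicates fall short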
ALR inh = blocks human ALR sulfhydryl oxidase activity. P55789. inhibition, % (concentration not given with the values). purified ALR, DTT oxidation, H2O2 HRP-luminol luminescence. 3.8% of 290,000 active. AID 485317;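 active = mean replicate inhibition above about 79%, with every replicate also reaching it, limit read from the data; inconclusive = only one of the two criteria met; inactive = mean below limit and not every replicate reaching it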
Target sequence (P55789 whole entry, looked up): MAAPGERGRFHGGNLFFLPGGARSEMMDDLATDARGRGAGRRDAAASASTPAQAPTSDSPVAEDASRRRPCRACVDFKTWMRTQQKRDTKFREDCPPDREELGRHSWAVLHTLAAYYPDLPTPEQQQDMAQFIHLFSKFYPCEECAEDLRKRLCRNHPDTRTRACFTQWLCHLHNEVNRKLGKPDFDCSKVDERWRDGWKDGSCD
Rce1 inhib = inhibitors of yeast Ras-converting enzyme; calls only; Q03530; yeast membranes, quenched prenylated peptide cleavage fluorescence; 0.27% of 290,000 active; AID 2563;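 active = fall in fluorescence gain of 50% or more versus controls, with final raw signal at or below 3038400; inconclusive = same 50% fall but final raw signal above 3038400; inactive = fall in fluorescence gain under 50%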;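 also: plate controls were neutral control wells for no effect and wells lacking membranes for full effect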
HDAC3 inh = inhibitors of human histone deacetylase 3; recombinant HDAC3, fluorogenic peptide/trypsin coupled, fluorescence; inhibition, % at 8.3 µM; 0.15% of 320,000 active; AID 2718; in the data active = inhibition above about 26%, passing the limit was not always enough; inconclusive = no clear call, values can overlap the other calls
Target sequence (O15379 whole entry, looked up): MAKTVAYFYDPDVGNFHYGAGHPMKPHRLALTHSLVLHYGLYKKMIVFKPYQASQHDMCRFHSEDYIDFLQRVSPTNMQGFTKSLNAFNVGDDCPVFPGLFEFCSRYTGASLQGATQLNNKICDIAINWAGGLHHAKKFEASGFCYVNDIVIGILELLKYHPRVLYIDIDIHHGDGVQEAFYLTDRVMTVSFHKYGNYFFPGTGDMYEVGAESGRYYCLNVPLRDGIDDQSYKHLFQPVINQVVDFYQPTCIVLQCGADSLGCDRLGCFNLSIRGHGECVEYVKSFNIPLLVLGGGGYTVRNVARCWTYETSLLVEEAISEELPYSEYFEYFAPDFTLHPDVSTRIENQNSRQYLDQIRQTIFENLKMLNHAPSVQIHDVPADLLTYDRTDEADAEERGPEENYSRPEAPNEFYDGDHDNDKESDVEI
* = called active by the depositor. Compounds with a hit are over-represented: about 4.5% of the library has one in this group of screens.

COc1ccc(N2C(=O)CC(Sc3n[nH]c(-c4ccccc4)n3)C2=O)cc1 (stereo not drawn) was read as GRK2 inh 0.0, Efflux pump mplx 0.0, Rtt109 HAT inh 9.2, ALR inh 98.7*, Rce1 inhib inactive and HDAC3 inh inconclusive.
`CNc1ccc(Oc2nc([N+](=O)[O-])nn2C)cc1` gave GRK2 inh 4.0, Efflux pump mplx -0.2, Rtt109 HAT inh 0.9, ALR inh 24.0, Rce1 inhib inactive and HDAC3 inh 2.6.
CN(C(=S)NC(=O)C1CC1)c1ccc(O)cc1 was read as GRK2 inh 0.0, Efflux pump mplx -0.1, Rtt109 HAT inh inconclusive, ALR inh 96.7* and HDAC3 inh 3.4.
COc1cc2c3c(n(C)c(=O)c2cc1OC)-c1cc2c(cc1C3=O)OCO2 was read as Rtt109 HAT inh -7.6.
`CC(=O)Nc1ccc(NC(=O)CSc2ccc([N+](=O)[O-])cn2)cc1` gave GRK2 inh 4.0, Efflux pump mplx 0.1, Rtt109 HAT inh 9.2, ALR inh -9.6, Rce1 inhib inactive and HDAC3 inh -10.9.
Screening N#C/C(=C\c1cc2ccccc2nc1N1CCOCC1)C(=O)Nc1ccc(N2CCOCC2)cc1 returned GRK2 inh 0.0, Efflux pump mplx -0.2, ALR inh -3.4, Rce1 inhib inactive and HDAC3 inh 9.4.
For CCOc1ccc(N(CC(=O)NC2CC3CCC2C3)S(=O)(=O)c2ccccc2)cc1 (stereo not drawn) the results were GRK2 inh 0.0, Efflux pump mplx 0.0, Rtt109 HAT inh 8.0, Rce1 inhib active and HDAC3 inh -6.3.
Screening CC(Oc1cc2oc(=O)c3c(c2cc1Cl)CCC3)C(=O)NCCCn1ccnc1 (stereo not drawn) returned GRK2 inh 2.0, Efflux pump mplx 0.0, Rtt109 HAT inh -2.2, ALR inh -4.2, Rce1 inhib inactive and HDAC3 inh 3.5.
For CC12CCC(C(=O)NNC(=O)c3ccccc3)(OC1=O)C2(C)C (stereo not drawn) the results were GRK2 inh 1.0, Efflux pump mplx -2.2, Rtt109 HAT inh -1.4, ALR inh -2.1, Rce1 inhib inactive and HDAC3 inh -7.2.
`O=C(CCn1nc(-c2ccc(Cl)cc2)c2ccccc2c1=O)NCC1CCCO1` (stereo not drawn) gave GRK2 inh 1.0, Efflux pump mplx 0.3, Rtt109 HAT inh -7.1, ALR inh -2.9, Rce1 inhib inactive and HDAC3 inh -3.1.
For CC(C)(C)OC(=O)NCCCCCNC(=O)c1[nH]cnc1C(=O)N[C@@H](Cc1ccccc1)C(=O)OC(C)(C)C the results were GRK2 inh 7.0, Efflux pump mplx 0.0, Rtt109 HAT inh 14.0, ALR inh -0.5 and HDAC3 inh 27.7*.
`O=C(NCC1CCCO1)c1onc(CSc2ccccc2)c1C(=O)O` (stereo not drawn) gave GRK2 inh 0.0, Efflux pump mplx -0.1, Rtt109 HAT inh -4.0, ALR inh 1.1, Rce1 inhib inactive and HDAC3 inh -3.0.
Screening O=c1c2ccccc2c(C=Nc2ccc(Cl)cn2)c(O)n1-c1cc(Cl)ccc1N1CCOCC1 returned GRK2 inh 4.0, Efflux pump mplx 0.4*, Rtt109 HAT inh 1.4, ALR inh -5.3, Rce1 inhib inactive and HDAC3 inh -1.0.
`Cc1cc(NS(=O)(=O)c2ccccc2)ccc1NS(=O)(=O)c1ccccc1` gave Rtt109 HAT inh -0.1.
`CCCc1nc(SCC(=O)NC2CCCC2)c2ccccc2n1` gave GRK2 inh 0.0, Efflux pump mplx 0.0, Rtt109 HAT inh -4.1, Rce1 inhib inactive and HDAC3 inh 13.0.
Screening Cc1nnc(SCC(=O)Nc2sc3c(c2C#N)CCCC3)[nH]c1=O returned GRK2 inh 2.0, Efflux pump mplx 0.1, Rtt109 HAT inh 4.4, ALR inh 97.8*, Rce1 inhib inactive and HDAC3 inh 4.2.
O=C1/C(=C/c2ccc(N3CCCC3)cc2)NC(=S)N1C1CC1 was read as GRK2 inh 0.0, Efflux pump mplx 0.5, Rtt109 HAT inh -2.9, ALR inh 97.5*, Rce1 inhib inactive and HDAC3 inh 9.3.
Screening O=C(CCc1ccc(O)c(O)c1)NNC(=S)Nc1ccc(Br)cc1Cl returned GRK2 inh 2.0, Efflux pump mplx 0.0, Rtt109 HAT inh 22.1, ALR inh 98.8*, Rce1 inhib inactive and HDAC3 inh -2.6.
For NS(=O)(=O)c1ccc(CCNC(=O)CSCC(=O)Nc2ccc(Cl)cc2)cc1 the results were GRK2 inh 0.0, Efflux pump mplx -0.1, Rtt109 HAT inh 8.8, ALR inh -1.2 and HDAC3 inh 3.5.
O=C(COC(=O)c1cc[n+]([O-])cc1)Nc1ccc(SC(F)F)cc1 was read as GRK2 inh 9.0, Efflux pump mplx 0.1, Rtt109 HAT inh -1.2, ALR inh 94.6*, Rce1 inhib inactive and HDAC3 inh -6.9.
For C(=N\N1CCOCC1)/c1nc(-c2ccccc2)n2ccccc12 the results were GRK2 inh 2.0, Efflux pump mplx 0.0, Rtt109 HAT inh 15.3, ALR inh 95.6*, Rce1 inhib inactive and HDAC3 inh 9.4.
For CCOC(=O)c1c(C)[nH]c(C(=O)N2CCN(c3ccc(OC)cc3)CC2)c1C the results were GRK2 inh 2.0, Efflux pump mplx 0.0, Rtt109 HAT inh 5.6, ALR inh 97.9*, Rce1 inhib inactive and HDAC3 inh 7.0.
For CCOC(=O)C1(C(F)(F)F)N=C(c2ccccc2F)OC(N(C)C)=N1 (stereo not drawn) the results were GRK2 inh 1.0, Efflux pump mplx 0.2, Rtt109 HAT inh 0.8, ALR inh -0.2, Rce1 inhib inactive and HDAC3 inh 4.7.
`CCN(CC)c1ccc(NC(=O)COC(=O)COc2ccccc2[N+](=O)[O-])cc1` gave GRK2 inh 5.0, Efflux pump mplx 0.3, Rtt109 HAT inh 3.3, ALR inh 99.4*, Rce1 inhib inactive and HDAC3 inh 12.7.
CC(=O)Nc1ccc(C(=O)COC(=O)C2CC2C)c(F)c1 (stereo not drawn) was read as Rtt109 HAT inh 0.5.
Screening C(=N\Nc1nc2ccccc2[nH]1)/c1ccncc1 returned GRK2 inh 0.0, Efflux pump mplx 0.4, Rtt109 HAT inh 3.3, ALR inh 98.1*, Rce1 inhib inactive and HDAC3 inh 5.3.
Cc1ccc(-c2csc(NC(=O)CSC3=NCCS3)n2)cc1 was read as GRK2 inh 1.0, Efflux pump mplx 0.0, Rtt109 HAT inh -10.7, ALR inh 99.5*, Rce1 inhib inactive and HDAC3 inh inconclusive.
`COc1ccc2[nH]c(=S)[nH]c2c1` gave GRK2 inh 2.0, Efflux pump mplx 0.0, Rtt109 HAT inh 3.0, ALR inh 98.5*, Rce1 inhib inactive and HDAC3 inh 0.0.
For COc1ccccc1CCc1nnc(CCC(=O)NC(C)Cc2cccs2)o1 (stereo not drawn) the results were GRK2 inh 0.0, Efflux pump mplx -0.1, ALR inh -17.6, Rce1 inhib inactive and HDAC3 inh 7.3.
